Assay results taken from PubChem BioAssay AID1347404 (Pan Lab, Icahn School of Medicine at Mount Sinai, 2020).
The campaign covered roughly 140,000 compounds. About 860 (0.61%) were called active. This is one part of a sample in which actives are shown more often than they occur. Unmarked numbers belong to inactive results. No stated cut-off is given here; in the data, active means inhibition above about 25%; inactive means the rest.

biological target: E3 ubiquitin-protein ligase RBX1 (Homo sapiens) + Cullin-1 (Homo sapiens) (UniProt P62877+Q13616); assay: blocks human RBX1-Cullin-1 di-ubiquitin formation (AID 1347404); conditions: in vitro K48 di-Ub FRET, acceptor:donor ratio, 45 min; at 10 µM; active compounds read high
Sequence (P62877 whole entry, looked up): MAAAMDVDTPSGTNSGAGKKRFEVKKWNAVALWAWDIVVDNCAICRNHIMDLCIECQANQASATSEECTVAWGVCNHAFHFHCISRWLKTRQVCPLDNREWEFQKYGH
Sequence (Q13616 whole entry, looked up): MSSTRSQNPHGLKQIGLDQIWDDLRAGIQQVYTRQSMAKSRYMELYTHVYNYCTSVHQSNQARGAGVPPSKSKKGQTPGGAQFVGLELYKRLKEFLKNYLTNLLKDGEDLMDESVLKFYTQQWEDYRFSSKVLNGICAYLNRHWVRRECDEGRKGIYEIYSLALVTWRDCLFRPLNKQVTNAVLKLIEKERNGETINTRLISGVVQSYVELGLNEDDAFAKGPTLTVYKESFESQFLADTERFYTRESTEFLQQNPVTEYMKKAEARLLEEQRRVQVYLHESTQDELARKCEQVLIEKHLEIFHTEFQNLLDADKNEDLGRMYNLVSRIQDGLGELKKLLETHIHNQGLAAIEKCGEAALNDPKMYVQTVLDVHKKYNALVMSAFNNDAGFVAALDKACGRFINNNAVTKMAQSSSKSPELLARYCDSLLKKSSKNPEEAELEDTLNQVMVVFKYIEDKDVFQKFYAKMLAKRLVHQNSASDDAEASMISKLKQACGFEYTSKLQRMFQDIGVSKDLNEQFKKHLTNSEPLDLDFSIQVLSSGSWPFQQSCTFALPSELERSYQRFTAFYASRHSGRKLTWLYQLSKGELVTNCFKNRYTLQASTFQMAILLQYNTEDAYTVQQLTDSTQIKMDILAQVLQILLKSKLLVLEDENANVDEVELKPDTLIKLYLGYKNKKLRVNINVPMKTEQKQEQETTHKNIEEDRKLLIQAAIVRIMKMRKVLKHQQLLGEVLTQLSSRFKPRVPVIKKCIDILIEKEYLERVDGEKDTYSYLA

Row | SMILES | inhibition
1 | Clc1ccccc1CSc1nnc(-c2ccco2)c(-c2ccco2)n1 | 101% (active)
2 | CCN(CC1CCN(C2CCN(C)CC2)CC1)C(=O)c1occc1C | 9.69%
3 | Cc1[nH]c2ccccc2c1C(c1cccnc1)N1CCN(c2ccc(F)cc2)CC1 (stereo unspecified) | 2.08%
4 | Cc1ccc(-n2c(C)cc(/C=C3/C(=O)NC(=S)N(c4ccc(Br)cc4)C3=O)c2C)cc1 | -0.744%
5 | c1ccc(-c2oc(-c3ccccc3)c(-c3ccccc3)c2-c2ccccc2)cc1 | -5.11%
6 | CCOC(=O)C1=c2s/c(=C/c3ccc(Cl)cc3)c(=O)n2C(=N)C(C(=O)OC)C1c1ccc(Cl)cc1 (stereo unspecified) | -2.16%
7 | Cc1ccc(NC(=O)C(=O)NC(=O)c2n[nH]c3c2CCCC3)cc1 | 2.41%
8 | Cc1cc(O)c(C(=O)C2=CSc3nnc(-c4ccccc4)n3N=C2)cc1Cl | 2.34%
9 | O=C(CC1C(=O)NCCN1CCc1ccccc1)NCCCn1ncc2ccccc21 (stereo unspecified) | 0.369%
10 | Cc1ccc(NC(=O)c2c(N)sc3c2CCC3)c(C)c1 | 43.1% (active)
11 | Nc1nc2cccnc2cc1Br | 1.54%
12 | CN(C)S(=O)(=O)N1CCC(C(=O)Nc2ccc(Cl)c(C(F)(F)F)c2)CC1 | 6.61%
13 | Cc1ccc(C)c(NC(=O)NC2CCCc3ccccc32)c1 (stereo unspecified) | -5.58%
14 | CCOC(=O)C1C(C)=NC(=O)NC1c1cn(-c2ccccc2)nc1-c1ccc(Cl)cc1 (stereo unspecified) | -6.88%
15 | COC(=O)c1cccc(COC(=O)c2ccc(NC(C)=O)cc2)c1 | 1.6%
16 | CC1(C)N=C(SCc2ccccc2Cl)c2ccccc2N1 | -9.73%
17 | Nc1c(C(=O)Nc2ccc(F)c(Cl)c2)sc2nc(-c3ccc(F)cc3)ccc12 | -0.694%
18 | CCNC(=O)N1CCNC(=O)C1CC(=O)N1CCN(c2ccc(OC)cc2)CC1 (stereo unspecified) | 16.6%
19 | Nc1scc2c1c(=O)oc1ccccc12 | 57% (active)
20 | Cc1cc(C(=O)O)ccc1NCc1ccccc1 | 15.3%
21 | CCCOc1ccccc1/C=C1\C(=O)NN(c2cccc(Br)c2)C1=O | 20%
22 | CCOc1ccc(Cl)cc1S(=O)(=O)N1CCCCC1C (stereo unspecified) | 3.07%
23 | C/C(=N\O)c1sc2nc3ccccc3n2c1C | 26.5% (active)

Row | SMILES | inhibition
24 | COCCCNC(=O)c1ccc2c(c1N)C(=O)c1ccccc1C2=O | 5.03%
25 | Clc1ccc(-c2cc3ccccc3o2)cc1 | -1.45%
26 | Clc1ccccc1CSc1nncn2c1cc1occc12 | 6.61%
27 | Cc1cc(/C=C2/C(=N)N3N=C(c4ccccc4Cl)SC3=NC2=O)c(C)n1-c1ccc(Cl)cc1Cl | 2.61%
28 | Clc1ccc(C2=CSC3=Nc4cccc5cccc(c45)N23)cc1 | 86.8% (active)
29 | CCCCNC(=O)c1nnn(-c2ccccc2)c1C | 9.64%
30 | COC(=O)c1cc2ccccc2n1C | -2.5%
31 | Cc1ccc(C2Oc3ccccc3C3CC(c4cccs4)=NN32)o1 (stereo unspecified) | 0.171%
32 | O=C(Nc1cccc(Cl)c1)C(=S)NCc1ccco1 | 3.18%
33 | CC(=O)c1ccc(NC(=O)CCCC(=O)OCC(=O)c2ccc(-c3ccccc3)cc2)cc1 | -6.85%
34 | CC(C)(C)NS(=O)(=O)c1ccc(NC(=O)C2CCCO2)cc1 (stereo unspecified) | -1.62%
35 | Cc1scc(Cc2csc(C)c2C)c1C | -4.02%
36 | O=C(Nc1ccccc1O)c1cccc(S(=O)(=O)Nc2ccc(F)cc2)c1 | 1.23%
37 | CCOC(=O)C1=C(C)N=c2s/c(=C\c3cc(C)n(-c4ccc(Br)cc4)c3C)c(=O)n2C1c1ccccc1Cl (stereo unspecified) | -10.4%
38 | CC1CCN(CC(O)COC2CC3CCC2(C)C3(C)C)CC1 (stereo unspecified) | 0.492%
39 | O=C1C2CCCN2C(=O)N1CCCCN1CCN(c2cccc(C(F)(F)F)c2)CC1 (stereo unspecified) | -6.27%
40 | O=C(Nc1ccccc1Cl)c1cc(-c2ccc(Cl)s2)nc2ccccc12 | -7.97%
41 | COc1ccc2nc(SCC#CCSc3nc4ccc(OC)cc4[nH]3)[nH]c2c1 | 7.63%
42 | COCCN(C)C(=O)c1cc(NC(=O)c2ccccc2)cc2ncn(C3CCCC3)c12 | 12.6%
43 | COc1ccc(C(Nc2cc(C)ccn2)c2ccc3cccnc3c2O)c(OC)c1OC (stereo unspecified) | 2.02%
44 | O=C(OCc1ccc(Br)cc1)c1ccccc1C(=O)c1ccccc1 | 3.15%
45 | Cc1cc(N2C(=O)C(=O)C(C(=O)c3ccc(F)cc3)C2c2ccccc2)no1 (stereo unspecified) | -4.72%
46 | Cc1ccc(C2=NC(=O)OC2(C)C)c(C)c1 | 2.99%

Row | SMILES | inhibition
47 | N#Cc1c(-c2ccccc2)c(-c2ccccc2)n[nH]c1=O | 49.7% (active)
48 | CSc1ccc(C2C3=C(CCCC3=O)OC(=N)C2C#N)cc1 (stereo unspecified) | 3.66%
49 | Cc1ccc(N=C/C=C/c2ccc([N+](=O)[O-])cc2)cc1 | 6.74%
50 | CCOC(=O)C(C(=O)OCC)c1ccc(OC)cc1[N+](=O)[O-] | 2.12%
51 | Cc1ccc(N2C(=O)/C(=C\c3ccc(Cl)cc3)SC2=S)cc1 | 8.97%
52 | N#Cc1ccc(-c2nc3cc(C#N)c(C#N)cc3nc2-c2ccccc2)cc1C#N | 0.0365%
53 | Oc1ccc2oc(SCCOCCOCCOCCSc3cc4cc(O)ccc4o3)cc2c1 | 0.44%
54 | CCOC(=O)CNc1nc2ccccc2n2c(C)nnc12 | -3.19%
55 | COC(=O)COc1ccc(/C=N/NC(=O)c2ccc(N(Cc3ccccc3Cl)S(C)(=O)=O)cc2)cc1 | -4.5%
56 | CCOC(=O)C1=C(C)N=c2s/c(=C\c3ccc(N(CC)CC)cc3O)c(=O)n2C1c1ccc(Br)cc1 (stereo unspecified) | 49.4% (active)
57 | COc1ccc(C(=O)Nc2ccc3nc(N4CCCCC4)cc(C)c3c2)cc1OC | -8.5%
58 | O=C(OCc1ccccc1)c1ccc(O)c(O)c1 | 43% (active)
59 | CCCCCOc1cccc(OCC(=O)Nc2cccc(OC)c2)c1 | 0.894%
60 | O=C(OCc1ccccc1)c1cncc(Br)c1 | -7.74%
61 | CCc1ccc(-c2cc(C(F)(F)F)n3nc(C(=O)N(C)Cc4cnn(C)c4C)cc3n2)s1 | -10.3%
62 | c1cc2nsnc2cc1CN1CCCC(Nc2ccc3c(c2)OCO3)C1 (stereo unspecified) | 2.61%
63 | COc1cccc(OC/C=C/CN2CCN(C)CC2)c1 | -3.35%
64 | Nc1nc2c(ncn2S(=O)(=O)c2ccc(C(=O)O)cc2)c(=O)[nH]1 | 7.51%
65 | COc1cc(OC)c(OC)cc1CN1CC[C@@H](N2CCC(O)CC2)[C@H](O)C1 | 13%
66 | COC(=O)C1=C(C)O[C@]23CCC[C@]12CC(=O)C3 | 2.4%
67 | Nc1c(S(=O)(=O)O)cc(Nc2ccc(-c3ccc(Nc4cc(S(=O)(=O)O)c(N)c5c4C(=O)c4ccccc4C5=O)cc3)cc2)c2c1C(=O)c1ccccc1C2=O | 94.8% (active)
68 | OCc1ccc(-c2cc(Cl)cc(Cl)c2)o1 | -5.33%
69 | O=C([O-])c1ccc(C[n+]2c3ccccc3n3nc4c(cc32)c2cccc3cccc4c32)cc1 | -16.8%

Row | SMILES | inhibition
70 | CC(C)NC(=O)Cc1coc2ccc(C(C)(C)C)cc12 | 5.19%
71 | CCc1nccn1CCC(=O)NCc1nc(-c2ccc(NC(=O)c3ccc(COC)o3)cc2)oc1C | -7.82%
72 | COc1cc(C(=O)O)ccc1OC(=O)C1CCCCC1 | 2.41%
73 | CCn1c2ccccc2c2cc(C=Nc3cccc(Cl)c3C)ccc21 | -4.47%
74 | Nc1nnnn1/N=C/c1ccc([N+](=O)[O-])o1 | 5.46%
75 | COc1cc(/C=C2\C(=N)N3N=C(Cc4cccs4)SC3=NC2=O)cc(OC)c1OC | 6.55%
76 | O=C(Nc1ccc(S(=O)(=O)O)c2ccccc12)c1ccc(C(=O)Nc2ccc(S(=O)(=O)O)c3ccccc23)cc1 | 2.57%
77 | Cc1ccc(C2=NN3C(=N)/C(=C/c4ccco4)C(=O)N=C3S2)cc1 | 34.8% (active)
78 | CC1(C)CC(=O)C(=Cc2c[nH]c3ccccc23)C(=O)C1 | -0.144%
79 | Cc1cc(OC(C)C(=O)N2CCN(c3ccccc3)CC2)cc(C)c1Cl (stereo unspecified) | 12.3%
80 | Cc1ccccc1CS(=O)(=O)N1CCC(Cc2ccccc2)CC1 | 8.78%
81 | CCOc1cccc2c1N[C@@H](c1ccc(C(=O)O)cc1)[C@H]1CC=C[C@@H]21 | 68.9% (active)
82 | Cc1noc(C)c1C(=O)CCCCCCCCCCCCCCC(=O)O | -8.93%
83 | O=C(O)c1ccc2c(c1)[C@@H]1C=CC[C@@H]1[C@H](c1ccc3c4c(cccc14)CC3)N2 | 99.3% (active)
84 | COc1ccc(N2C(S)=C(C#N)C(=O)NC2c2ccc(-c3ccccc3Cl)o2)cc1 (stereo unspecified) | 24.9%
85 | N=C1/C(=C/c2cccc(OC(=O)c3ccc(Cl)cc3)c2)C(=O)N=C2SC(c3cccs3)=NN12 | 49.6% (active)
86 | Cc1ccc(OC(=O)c2ccc(Br)cc2Br)c(C)c1 | 5.25%
87 | NC(=O)c1ccccc1NC(=O)c1ccc(CN2CCCCC2)cc1 | 4.02%
88 | CCC(C1=NN2C(=N)/C(=C\c3ccc(OC(=O)c4ccco4)cc3)C(=O)N=C2S1)c1ccccc1 (stereo unspecified) | -6.1%
89 | Cc1cnc(Sc2nccn2C)c([N+](=O)[O-])c1 | -1.03%
90 | CCOc1ccc(-n2c(Sc3c(N)c4c5c(sc4[nH]c3=O)CCC5)nnc2-c2nn(C)c(C)c2Cl)cc1 | -4.22%
91 | CCCCCCCCCCCCOc1c(OC)cc(C(=O)O)cc1OC | 26.5% (active)
